Values without a mark were called inactive. How the calls were made is not given here.

The test deals with Pantothenate synthetase (Mycobacterium tuberculosis (strain ATCC 25618 / H37Rv)) (UniProt P9WIL5). The test can be described thus: Recombinant Mtb pantothenate synthetase (PanC) inhibitors, coupled enzyme, confirmatory (AID 375).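 Further: 0% = full reaction with vehicle and 100% = no enzyme background.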 The note with it: coupled enzyme assay; at 10 µM, hits give high values.
Pantothenate synthetase (Mycobacterium tuberculosis (strain ATCC 25618 / H37Rv)), sequence (P9WIL5 whole entry, looked up): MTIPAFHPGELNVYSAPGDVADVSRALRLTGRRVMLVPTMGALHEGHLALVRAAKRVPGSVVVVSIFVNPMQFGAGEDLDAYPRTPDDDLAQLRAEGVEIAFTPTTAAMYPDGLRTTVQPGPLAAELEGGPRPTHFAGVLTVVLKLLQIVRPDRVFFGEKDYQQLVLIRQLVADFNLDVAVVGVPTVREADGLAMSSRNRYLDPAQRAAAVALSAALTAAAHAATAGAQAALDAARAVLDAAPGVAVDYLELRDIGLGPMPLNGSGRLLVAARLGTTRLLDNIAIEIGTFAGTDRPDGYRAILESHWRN
As a reminder, the inhibition is the relative decrease from the control value, in per cent. For the compound `O=C1NC(c2ccccc2)(C(F)(F)F)SC2=NCCCN12` (stereo not drawn), the inhibition is 0%.
On to `Cc1nc(CCNS(=O)(=O)c2cccs2)cs1`, for which the inhibition was 0%.
For `CCCCn1nc(C(=O)N2CCc3ccccc32)c2ccccc2c1=O`, the inhibition was 6%.
For the compound `CCOC(=O)Nc1ccc2c(c1)N(C(=O)CCN1CCOCC1)c1ccccc1S2`, the inhibition is 3%.
As to `O=c1oc2ccccc2c2c1ncn2-c1ccccc1`, the inhibition is 0%.
Next, `Cc1nnc(SCC(=O)Nc2nccs2)s1`: 0%; `CC1C(O)=C(c2nc3ccccc3[nH]2)C(=N)N1c1ccccc1` (stereo not drawn): 9%; `CN(C)/C=C(\C#N)c1nc2ccccc2[nH]1`: 0%.
Next, `OCCNCC(O)Cn1ccc2ccccc21` (stereo not drawn): 2%; `CCOC(=O)CCCOC(=O)c1ccc(S(=O)(=O)N(C)C)cc1`: 0%.
Next, `CN1CCCN(C(=O)c2cc(=O)[nH]c3ccccc23)c2nc3ccccc3nc21`: 0%; `CCC(C)C(=O)Nc1nc2c(s1)C(=O)CC(C)(C)C2` (stereo not drawn): 10%.
`CCOc1ccc2nc(SCC#N)c(C#N)cc2c1`: the inhibition was 0%.
Next, `NS(=O)(=O)c1ccc(C(=O)O)cc1`: 0%; `COc1ccc(Nc2ncc3c(n2)CC(c2ccc(OC)cc2)CC3=O)cc1` (stereo not drawn): 3%; `COc1ccc(C(c2sc3nc(C)nn3c2O)N2CCCCC2)cc1` (stereo not drawn): 0%.
Turning to `COCCn1cc(C(=O)c2ccccc2OCC(=O)Nc2cc(C)on2)cc(C#N)c1=O`, the inhibition is 0%.
For the compound `CCCC(=O)Nc1ccccc1-c1nnn(CC(=O)Nc2ccc(OC)cc2)n1`, the inhibition is 0%.
Take `O=C(O)CC1Sc2nc3ccccc3n2C1=O` (stereo not drawn): the inhibition was 0%.
For `O=C(c1csc2ccccc12)n1cccn1`, the inhibition is 0%.
Next, `Cc1nc(C)c(C(=O)C2=C(O)C(=O)N(CCN3CCOCC3)C2c2ccco2)s1` (stereo not drawn): 9%.
Turning to `Cn1c(C(=O)OCC(=O)NCC2CCCO2)cc2sccc21` (stereo not drawn), the inhibition is 2%.
Next, `CCOc1ccc(NCCC(=O)c2ccc3c(c2)OCO3)cc1`: 1%.
